# Rows were chosen to be rich in hits. Some 2.4% of all compounds tested hit in one or more screens of this group.
# D2 antagonist: D2 dopamine receptor (human) antagonism; inhibition, % at 10 µM; AID 485344; HEK293 TREx D2 cells, calcium flux, dopamine EC80; 2% of 340,000 active; in the data active = inhibition above about 30%; inactive = below that, where a call was filed; note: 0% is about no effect
# Target sequence (P14416 whole entry, looked up): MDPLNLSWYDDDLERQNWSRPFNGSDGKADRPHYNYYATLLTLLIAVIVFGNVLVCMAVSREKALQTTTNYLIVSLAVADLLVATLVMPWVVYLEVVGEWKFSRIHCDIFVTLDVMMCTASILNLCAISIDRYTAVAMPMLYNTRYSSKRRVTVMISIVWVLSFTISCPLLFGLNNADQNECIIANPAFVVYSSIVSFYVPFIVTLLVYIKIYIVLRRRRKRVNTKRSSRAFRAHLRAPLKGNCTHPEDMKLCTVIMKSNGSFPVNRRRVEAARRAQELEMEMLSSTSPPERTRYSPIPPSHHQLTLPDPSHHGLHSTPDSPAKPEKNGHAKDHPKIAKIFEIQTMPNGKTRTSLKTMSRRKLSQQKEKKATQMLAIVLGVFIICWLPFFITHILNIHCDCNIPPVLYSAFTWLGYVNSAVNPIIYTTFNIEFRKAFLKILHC
#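 Calcium flux kinetic readout in an inducible HEK293 TREx D2 line plated overnight at 30 C. After 180 s compound exposure, an EC80 dopamine challenge follows with another 180 s kinetic read to detect antagonism.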
# D2 ag-1: agonists of human D2 dopamine receptor (beta-arrestin) | P14416 | DiscoveRx PathHunter D2 beta-arrestin, luminescence, 90 min; 100% = 57 uM dopamine signal | activation, % (no concentration beside the values) | 0.084% of 360,000 active; in the data active = activation above about 40%; inconclusive = between about 15% and that limit
#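 DiscoveRx PathHunter D2 beta-arrestin cells (2,100/well) attached overnight, then compound-stimulated 90 min at 37 C in HBSS/10 mM HEPES/0.1% Tween-20 buffer; beta-galactosidase complementation read by luminescence after 1 h at ambient temperature. Dopamine 57 uM final (EC100) as control.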
# D2 PAM-1: D2 dopamine receptor (human) potentiation. potentiation, % at 10 µM. 0.34% of 340,000 active. HEK293 T-REx D2, calcium flux, EC20 dopamine potentiation. P14416;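 active = potentiation over 3 SD above the plate norm, cut at about 30% in these data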; note: 0% is about no effect
#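 Tetracycline-induced Hek293 Trex D2 cells, force-coupled to calcium, loaded with no-wash calcium dye. Compound added with 180 s kinetic read for agonism, then EC20 dopamine and a further 180 s read for potentiation.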
# D2 PAM-2: potentiates the human D2 dopamine receptor allosterically | 0.23% of 360,000 active | potentiation, % (test concentration not listed) | AID 624464 | DiscoveRx D2 beta-arrestin cells, luminescence, 90 min; 100% = 57 uM dopamine signal; in the data active = potentiation above about 50%; inconclusive = mostly about 30% to 49%
#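 PathHunter D2 cells, attached overnight at 37 deg C, received compound in DMSO plus dopamine at EC20 (50 nM final) for 90 min at 37 deg C. Beta-arrestin recruitment was read as luminescence after 1 h with detection reagent at ambient temperature.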
# D2 ag-2: activates the human D2 dopamine receptor | HEK293 T-REx D2 cells, calcium flux agonist mode | activation, % at 2 µM | 0.53% of 340,000 active | AID 485358;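 active = activation over 3 SD above normal in the single-dose calcium agonist read, cut at about 30% in these data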; note: 0% is about no effect
#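 Calcium-flux readout, 1 cycle/sec over 180 s following compound pin transfer, in inducible HEK293 Trex D2 cells (force-coupled); dopamine controls included. Positive calcium responses during this window marked compounds as potential agonists.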
# * = called active by the depositor; u = inconclusive; x = no result given.
SMILES,D2 antagonist,D2 ag-1,D2 PAM-1,D2 PAM-2,D2 ag-2
CC(=O)c1ccc(NC(=O)c2cc(-c3ccc(Cl)c(Cl)c3)on2)cc1,x,x,-8,x,x
COC(=O)C(=O)C1CCc2c(Cl)cc(OC)c(OC)c2C1=O (stereo not drawn),x,7,x,-4,x
O=S(=O)(Cc1ccccc1)NCC1CCCN(Cc2ccc(F)c(F)c2)C1 (stereo not drawn),16,0,-19,-11,2
CC(=O)O[C@]1(C(C)=O)CC[C@H]2[C@@H]3C=C(Cl)C4=CC(=O)CC[C@]4(C)[C@H]3CC[C@@]21C,-5,-4,8,-3,1
CNc1nc(C)nc(-n2nc(C)cc2C)n1,35*,-5,-4,-3,0
Cc1c(Br)c([N+](=O)[O-])nn1CC(=O)Nc1nccs1,-2,-2,52*,-3,0
COc1ccc2c(c1)CC(C(=O)Nc1ccc(Br)c(C)c1)CO2 (stereo not drawn),x,x,-3,x,0
O=[N+]([O-])c1ccc(S(=O)(=O)NCCN2CCOCC2)cc1,5,3,49*,5,0
COc1ccc(C/C(N)=N/OC(=O)C(c2ccccc2)c2ccccc2)cc1OC,-17,7,0,50*,1
CN(CCOc1ccc(Cl)cc1)C(=O)c1ccc(S(=O)(=O)N2CCOCC2)cc1,6,-3,2,-1,-1
CSc1ccc2c(c1)N(CCC1CCCCN1C)c1ccccc1S2 (stereo not drawn),98*,-3,-29,-31,1
COc1ccc2c(c1O)C(=O)c1ccccc1C2=O,4,x,-6,x,0
CC(=O)/C(C[N+]1(C)CCCCC1)=N\O,44*,1,x,-15,0
COc1ccc(C(C(=O)NC(C)(C)C)N(CCc2ccc(OC)c(OC)c2)C(=O)CCC(=O)Nc2cc(C)on2)cc1 (stereo not drawn),35*,-5,x,-3,1
NC(=S)N=Nc1c(O)cc(O)c2[nH]c(=O)ccc12,x,u,x,66*,x
Cn1nnnc1SCC(=O)C(C)(C)C,-10,-3,0,-8,0
COCCn1c(C)cc(/C=C(\C#N)C(=O)OC(C)C(=O)Nc2ccc(NC(C)=O)cc2)c1C (stereo not drawn),33*,0,-3,1,0
N/C(=N\OC(=O)c1ccc([N+](=O)[O-])cc1)c1ccc(Br)cc1,-15,14,4,7,0
O=C(CCN1CCN(c2ccccc2)CC1)Nc1ccc(Cl)cc1,-12,3,-1,-13,0
Cc1c(Cl)cccc1NC(=O)CCS(=O)(=O)c1ccc(Br)s1,x,x,20,x,0
CCOC(=O)c1c(C)oc2c1c(C(c1ccccc1)N1CCOCC1)c(O)c1ccccc12 (stereo not drawn),57*,-2,-3,u,-2
CCN1C(=S)SC(=O)C1=C1C=C(C)N(Cc2ccco2)C(C)=C1,x,-5,8,-15,x
Cc1cc(N2CCC(N(C)C3CCCC3)CC2)nc2cc(O)ccc12,48*,-3,6,-6,0
CCC(CNc1cc(OC)cc2cccnc12)NC1CCCCC1 (stereo not drawn),47*,7,-18,-19,-1
O=C(CCCCCn1c(=S)[nH]c2ccc(N3CCOCC3)cc2c1=O)NCc1cccc(Cl)c1,0,8,39*,-3,-1
SMILES,D2 antagonist,D2 ag-1,D2 PAM-1,D2 PAM-2,D2 ag-2
COC(=O)c1ccc(Cn2ccc(=O)[nH]c2=O)cc1,x,0,x,-12,x
CCOc1ccc(CNC(=O)C2CCCN(c3nn4cc(-c5ccc(OC)cc5)nc4s3)C2)cc1 (stereo not drawn),x,x,-5,x,1
ONC(=Nc1ccc(Cl)cc1)c1ccc(Cl)cc1,-3,0,9,1,0
Cc1c(C(=O)NCc2ccccc2)c(-c2ccccc2)nn1-c1ccccc1,36*,1,1,-2,1
COCC(=O)Nc1cc(C(=O)Nc2ccccc2C)ccc1Cl,32*,-1,0,-6,0
O=C(Nc1ccno1)Nc1ccc(Cl)cc1Cl,-3,u,5,62*,0

# Screening results (PubChem BioAssay)
